Source: PubChem BioAssay (NCI)
Where “and” joins values, the source holds several entries; their conditions need not be identical. Identical values can stand only once. Compounds without any hit were thinned out: in the full panel of roughly 83,000, 20% have a hit.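 Note: values are percent growth. 100 is the growth of untreated cells, values between 100 and 0 indicate rising inhibition; between -100 and 0 indicates cell death.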 Calls of active or inactive are those of the source. Rule for the calls: active = growth percent below 10; inactive = the rest.

Test system: MCF7 breast
Test: NCI-60 one-dose screen, 48 h (100 = growth as untreated, 0 = no growth, -100 = all killed)
Details: 10 µM unless noted

Structure (SMILES) | growth
NC(=O)CC1OC(=O)Cc2cc3c(c(O)c21)C(=O)c1c(O)cccc1C3=O (configuration not stated) | 30.4% [100 µM] (inactive)
CCCCCC(O)(CCCCC)CCCCCCCCC1=C(O)c2ccccc2C(=O)C1=O | -37.7% [100 µM] (active) and -36.7% [100 µM] (active)
C=CCNC1=C2C[C@@H](C)C[C@@H](OC)[C@@H](OC(=O)CCCN)[C@H](C)/C=C(\C)[C@@H](OC(N)=O)[C@H](OC)/C=C\C=C(/C)C(=O)NC(=CC1=O)C2=O | -82% [100 µM] (active) and -94.9% [100 µM] (active)
CC(C)=CCc1cc(C2COc3cc4c(c(O)c3C2=O)C=CC(C)(C)O4)c(O)cc1O (configuration not stated) | -75.7% [100 µM] (active) and -83.3% [100 µM] (active)
COc1cc(-c2nc(SC)nc3c2CCc2ccccc2-3)cc(OC)c1OC | 19.3% [100 µM] (inactive) and 8.46% [100 µM] (active)
COc1c2c(c3c(c1OC)c(=O)c1ccccc1n3C)OCO2 | 81.3% [100 µM] (inactive)
CCOc1cc2c(cc1O)/C(=N/NS(=O)(=O)c1ccc(C)cc1)C[C@@H]1[C@@H]2CC[C@]2(C)[C@@H](O)CC[C@@H]12 | -3.96% [100 µM] (active)
O=C1NC(N/N=C\c2ccccc2)=N/C1=C/c1ccc(Cl)cc1 | -66.3% [100 µM] (active) and 14% [100 µM] (inactive)
C=C(CCC(C(=O)O)C1CCC2(C)C3=C(CCC12C)C1(C)CCC(O)C(C)(C)C1CC3)C(C)C (configuration not stated) | -52.5% [100 µM] (active) and -56.2% [100 µM] (active)
Cc1ccc(/C=N/Nc2nc3ccccc3s2)s1 | 2.03% [100 µM] (active) and 4.5% [100 µM] (active)
Cc1cc(S(=O)(=O)O)c(NC(=O)c2oc3cc(O)ccc3c(=O)c2C)cc1Cl | 100% [100 µM] (inactive) and 86.3% [100 µM] (inactive)
CN(C)c1ccc(/C=N/n2c(-c3ccccc3)nc3ccccc3c2=O)cc1 | 40.4% [100 µM] (inactive) and 21.1% [100 µM] (inactive)
COc1ccc(OC)c(N(CN2C(=O)CCC2C(=O)O)C(C)=O)c1 (configuration not stated) | 86% [100 µM] (inactive) and 95.9% [100 µM] (inactive)
N#CC1(C#N)N[C@@H](c2ccsc2)[C@H]2C(=O)N(c3ccccc3)C(=O)[C@H]21 | 22.5% [100 µM] (inactive) and 12.4% [100 µM] (inactive)
CC1CC2(OC2C)C(=O)OC2CCN(C)C/C=C(/COC(=O)C1(C)O)C2=O (configuration not stated) | 91.6% [100 µM] (inactive) and 82.5% [100 µM] (inactive)
COc1ccc(-c2coc3c4c(ccc3c2=O)OCO4)cc1OC | 53.7% [100 µM] (inactive) and 32.9% [100 µM] (inactive)
C=C1C(=O)O[C@H]2C[C@@]3(C)[C@H](O)CCC(=C)[C@@H]3[C@@H](OC(C)=O)[C@H]12 | -83.4% [100 µM] (active) and -77.4% [100 µM] (active)
Clc1c(Cl)c(Cl)c2nn(C3CCCO3)nc2c1Cl (configuration not stated) | 15.9% [100 µM] (inactive) and -100% [100 µM] (active)
C[C@@H]1C[C@](O)([C@@H](C)Cl)C(=O)O[C@@H]2CCN3CC=C(COC(=O)[C@]1(C)O)[C@H]23 | 82.2% [100 µM] (inactive) and 71.5% [100 µM] (inactive)

Structure (SMILES) | growth
CC(=N/N=C/c1ccccn1)/C(C)=N/N=C(C)/C(C)=N/N=C(C)/C(C)=N/N=C(C)/C(C)=N\N=C\c1ccccn1 | 84.9% [100 µM] (inactive) and 89.9% [100 µM] (inactive)
COc1ccc(C2c3cc4c(c(OC)c3CC3OCC(=O)C32)OCO4)cc1OC (configuration not stated) | 6.05% [100 µM] (active) and -81% [100 µM] (active)
COC(=O)c1cnn2c1n[n+]([O-])c1ccccc12 | 68.2% [100 µM] (inactive) and 11.8% [100 µM] (inactive)
COc1ccc2cc(CN3CCC(C4CCNCC4)CC3)ccc2c1 | -76.9% [100 µM] (active) and -23.4% [100 µM] (active)
O=C1c2ccccc2-c2c1c1ccccc1c(=O)n2-c1cccnc1 | 21.1% [100 µM] (inactive) and 3.24% [100 µM] (active)
CC1CC(=O)N(N(C)C)C(C#N)(C#N)C1(C#N)C#N (configuration not stated) | -67.7% [100 µM] (active) and -85.9% [100 µM] (active)
COC(=O)C(Cc1nc2ccccc2[nH]c1=O)C(=O)C(=O)Nc1cc(C(F)(F)F)ccc1Cl (configuration not stated) | -91.8% [100 µM] (active) and 0% [100 µM] (active)
COc1cc2c(cc1C1COc3cc4occc4cc3C1=O)OCO2 (configuration not stated) | 65.2% [100 µM] (inactive) and 62.9% [100 µM] (inactive)
COC(=O)C(/C(=N/NC(N)=O)C(=O)Nc1ccc(C)cc1)c1nc2ccc([N+](=O)[O-])cc2[nH]c1=O (configuration not stated) | 68.7% [100 µM] (inactive) and 41.2% [100 µM] (inactive)
O[C@H]1[C@H](O)[C@@H](Cn2nnc(-c3ccccc3)c2-c2ccccc2)OCO[C@@H]1Cn1nnc(-c2ccccc2)c1-c1ccccc1 | -62.6% [100 µM] (active)
COC(=O)C(C(=O)C(=O)Nc1c(C)cccc1C(C)(C)C)c1nc2ccc(Cl)cc2[nH]c1=O (configuration not stated) | 69.9% [100 µM] (inactive) and 60.9% [100 µM] (inactive)
O=C(O)CCCC(=O)Nn1c(Cc2ccc(Cl)cc2)n[nH]c1=O | 78.3% [100 µM] (inactive) and 78.8% [100 µM] (inactive)
CC1(C)S[C@H](CN)N[C@H]1C(=O)OC(c1ccccc1)c1ccccc1 | -8.91% [100 µM] (active) and -100% [100 µM] (active)
COC(=O)c1ccc(NC(=O)O/N=C(\Cl)C(C)C)cc1 | -87.1% [100 µM] (active) and -100% [100 µM] (active)
CCOC(=O)C(=O)C(CCC(=O)c1ccc2ccccc2c1O)C(=O)OCC (configuration not stated) | 69.9% [100 µM] (inactive) and 81.3% [100 µM] (inactive)
COc1ccc2c(=O)c(-c3cc4c(cc3OC)OCO4)coc2c1 | 74% [100 µM] (inactive) and 47.3% [100 µM] (inactive)
COC(=O)C(=O)C(C(=O)C(=O)Nc1nc2ccc(C)cc2s1)c1nc2ccc([N+](=O)[O-])cc2[nH]c1=O (configuration not stated) | 60.3% [100 µM] (inactive) and 57.7% [100 µM] (inactive)
O=C(Nc1cccc(NC(=O)C(=O)C2CCC3=C(Sc4ccccc4N3)C2=O)n1)C(=O)C1CCC2=C(Sc3ccccc3N2)C1=O (configuration not stated) | 51.4% [100 µM] (inactive) and 4.4% [100 µM] (active)
